KB-V1 MDR tox = KB-V1 MDR subline cytotoxicity; KB-V1 MDR cells viability, CellTiter-Glo, 72 h; Potency, µM (highest dose often 46.1 µM), actives largely listed as cytotoxic; 400,000 tested, 3.4% active; AID 1347076; note: nearly all actives have a fitted effect of over 60% in size
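KB-V1 cells (P-gp-expressing MDR subline of KB-3-1) in phenol-red-free DMEM with 10% FBS were exposed to library compounds over a concentration series for 72 h at 37 degrees C. Viability read by CellTiter-Glo luminescence; concentration-effect curves fitted after normalization.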
HT1080NT lethal = kills 2HG-producing HT-1080-NT fibrosarcoma cells; HT-1080-NT fibrosarcoma viability, CellTiter-Glo ATP luminescence, 48 h; Potency, µM (titrated, usually from 46.1 µM), inactives show top-dose activity, negative = less viability, hits mostly cytotoxic; 360,000 tested, 1.6% active; AID 686970;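 note: NT is the 2HG producing partner of a matched IDH1 knockdown line; 0% = DMSO-treated cells and -100% = media-only wells without cells; nearly all actives have a fitted effect of over 55% in size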
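Fibrosarcoma NT cells, 750 per well in 5% FBS RPMI, were exposed to compound for 48 hours. Viability: CellTiter-Glo luminescence.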
DT40 TDP1 CPT = DT40-hTDP1 cell growth loss with CPT | chicken DT40 Tdp1-/-;hTDP1 cells + 20 nM CPT, ATP luminescence, 48 h | 420,000 tested, 12% active | Potency, µM (highest dose often 46.2 µM), for the others: at the top dose activity change, negative = growth inhibition, usual class: inhibitors; note: nearly all actives have a fitted effect of over 55% in size
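Cell growth measured by CellTiter-Glo luminescence after a minimum 48 h, 37 C compound exposure with 20 nM CPT in Tdp1-knockout DT40 cells stably expressing hTDP1, seeded 400/well; qHTS titration format.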
DT40 TDP1 no CPT = qHTS for Inhibitors of human tyrosyl-DNA phosphodiesterase 1 (TDP1): qHTS in cells in absence of CPT | 420,000 tested, 15% active | Potency, µM (titrated, usually from 46.2 µM), for the others: at the top dose activity change, negative = growth inhibition, hits mostly inhibitors | AID 686978, 2013 | DT40 Tdp1-/- hTDP1 cells, no CPT, ATP luminescence, 48 h; note: nearly all actives have a fitted effect of over 55% in size
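Camptothecin absent (DMSO only). Human TDP1-complemented DT40 knockout cells, 400 cells/well, 37 °C for minimum 48 hr; ATP measured via CellTiter-Glo, 30 min dark incubation, luminescence.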
HT1080 IDH1KD tx = toxicity to HT-1080 IDH1 knockdown cells (counter line); HT-1080 IDH1 knockdown viability, ATP luminescence, 48 h; Potency, µM (top dose mostly 46.1 µM), for the others: at the highest dose activity, negative = toxicity, actives largely listed as cytotoxic; 360,000 tested, 2% active;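 note: 0% = DMSO wells and -100% = cell-free medium wells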
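CellTiter-Glo luminescence after 48 h compound exposure at 37 degrees C of IDH1-knockdown HT-1080 cells in 5% FBS RPMI. %Activity scaled between DMSO wells and cell-free media wells, with curves fitted and assigned curve classes.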
KB-3-1 tox = KB-3-1 parental cell cytotoxicity; KB-3-1 viability, CellTiter-Glo ATP luminescence, 72 h; Potency, µM (doses to about 46.1 µM), usual class: cytotoxic; 400,000 tested, 1.4% active; AID 1347075; note: nearly all actives have a fitted effect of over 60% in size
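72 h, 37 °C compound treatment of KB-3-1 parental cells; CellTiter-Glo added, 10 min, luminescence read. Data corrected against DMSO-only plates and normalized before curve fitting.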
An asterisk follows results filed as active; [ ] = another dose, or the depositor's remark. This is a sample that favours compounds with a hit; in the whole collection about 19% have one here. Calls come from the whole dose curve; as a rule, active = well fitted curve in the direction sought with a large enough effect; inconclusive = small, poorly fitted or top-dose-only effect, or another doubt; inactive = no such curve, though single readings can be large; an effect the other way counts as inactive or inconclusive. Unless noted, % is set by controls: 0 for no effect and ±100 for the full control effect; potency is the fitted concentration of half-maximal effect.

How did COc1cc(CCN(C(C)=O)C2C(=O)Nc3ccccc3N=C2c2ccc3c(c2)OCO3)cc(OC)c1 (stereo unspecified) do in these assays?
KB-V1 MDR tox: inactive; HT1080NT lethal: 5%; DT40 TDP1 CPT: -24%; DT40 TDP1 no CPT: -25%; HT1080 IDH1KD tx: 2%; KB-3-1 tox: inactive

Results for CCC(C)[C@H](NC(=O)C1CC(=O)N(c2ccc3c(c2)OCO3)C1)C(=O)NC1CCCCC1 (stereo partly specified) ?
KB-V1 MDR tox: inactive; HT1080NT lethal: 6%; DT40 TDP1 CPT: -15%; DT40 TDP1 no CPT: -19%; HT1080 IDH1KD tx: 12%; KB-3-1 tox: inactive

What do the screens show for `CN(C(=O)CN1CCN(c2cc(-c3ccc(-c4ccccc4)cc3)ncn2)CC1)c1ccccc1`?
KB-V1 MDR tox: inactive; HT1080NT lethal: 15µM*; DT40 TDP1 CPT: 23µM*; DT40 TDP1 no CPT: inconclusive; HT1080 IDH1KD tx: 13µM*; KB-3-1 tox: inconclusive

How did COc1ccccc1C(=O)NCCSc1c(C)[nH]c2ccccc12 do in these assays?
KB-V1 MDR tox: inconclusive; DT40 TDP1 CPT: 16µM*; DT40 TDP1 no CPT: 23µM*; KB-3-1 tox: inactive

How did O=C(O)CCCN1C(=O)c2cccc3cccc(c23)C1=O do in these assays?
KB-V1 MDR tox: inactive; HT1080NT lethal: inconclusive; DT40 TDP1 CPT: 7%; DT40 TDP1 no CPT: -12%; HT1080 IDH1KD tx: 0%; KB-3-1 tox: inactive

How did O=C(CN1C(=O)C2CC=CCC2C1=O)Nc1nc(-c2ccc(F)c(F)c2)cs1 (stereo unspecified) do in these assays?
KB-V1 MDR tox: inactive; HT1080NT lethal: 0%; DT40 TDP1 CPT: inconclusive; DT40 TDP1 no CPT: 21µM*; HT1080 IDH1KD tx: -18%; KB-3-1 tox: inactive

How did COc1ccc(N2CCN(C(CNC(=O)c3cccc(OC)c3)c3cccnc3)CC2)cc1 (stereo unspecified) do in these assays?
KB-V1 MDR tox: inconclusive; DT40 TDP1 CPT: inconclusive; DT40 TDP1 no CPT: inconclusive; KB-3-1 tox: inactive

Results for Cc1nn(Cc2ccccc2Cl)c(C)c1C(=O)N(C)CC(=O)Nc1cccc(F)c1 ?
KB-V1 MDR tox: inconclusive; HT1080NT lethal: -1%; DT40 TDP1 CPT: inconclusive; DT40 TDP1 no CPT: 16µM*; HT1080 IDH1KD tx: -7%; KB-3-1 tox: inactive

What do the screens show for `Cc1cccc(C)c1OCC(O)CN1CCN(c2ccccc2)CC1` (stereo unspecified)?
KB-V1 MDR tox: inactive; HT1080NT lethal: -8%; DT40 TDP1 CPT: inconclusive; DT40 TDP1 no CPT: inconclusive; HT1080 IDH1KD tx: -21%; KB-3-1 tox: inactive

Results for CCOC(=O)[C@@H]1[C@H]2COc3ccccc3[C@H]2N2C(=O)N(c3ccccc3)C(=O)[C@]12C ?
KB-V1 MDR tox: inactive; HT1080NT lethal: 8%; DT40 TDP1 CPT: -16%; DT40 TDP1 no CPT: -16%; HT1080 IDH1KD tx: 5%; KB-3-1 tox: inactive

How did COc1ccccc1C1CN(Cc2c(C)nn(C)c2Cl)Cc2ccccc2O1 (stereo unspecified) do in these assays?
DT40 TDP1 CPT: -6%[9.04 µM]; DT40 TDP1 no CPT: -1%

What do the screens show for `c1ccn2cc(-c3ccc4c(c3)OCO4)cc2c1`?
KB-V1 MDR tox: inactive; HT1080NT lethal: 8%; DT40 TDP1 CPT: 16µM*; DT40 TDP1 no CPT: inconclusive; HT1080 IDH1KD tx: -1%; KB-3-1 tox: inactive

Results for Cc1nc2ccccc2c2oc(C(=O)Nc3ccc4c(c3)OCCO4)cc12 ?
KB-V1 MDR tox: inconclusive; HT1080NT lethal: -13%; DT40 TDP1 CPT: 15µM*; DT40 TDP1 no CPT: 15µM*; HT1080 IDH1KD tx: -7%; KB-3-1 tox: inconclusive

How did O=C(NCCOC(=O)c1ccc([N+](=O)[O-])cc1)c1cccnc1 do in these assays?
KB-V1 MDR tox: inconclusive; HT1080NT lethal: 8%; DT40 TDP1 CPT: -9%; DT40 TDP1 no CPT: -7%; HT1080 IDH1KD tx: 4%; KB-3-1 tox: inactive

What do the screens show for `O=c1c2ccccc2nc(COc2ccccc2)n1/N=C/c1ccc(O)cc1O`?
KB-V1 MDR tox: inactive; HT1080NT lethal: -26%; DT40 TDP1 CPT: inconclusive; DT40 TDP1 no CPT: 23µM*; HT1080 IDH1KD tx: inconclusive; KB-3-1 tox: inconclusive

Results for Cc1ccc(C)c(/C=C(\C(=O)O)c2ccc(S(=O)(=O)N3CCCCC3)s2)c1 ?
KB-V1 MDR tox: inactive; HT1080NT lethal: -1%; DT40 TDP1 CPT: 10%; DT40 TDP1 no CPT: -14%; HT1080 IDH1KD tx: 16%; KB-3-1 tox: inactive

Results for CC(C)(C)Cc1c(-c2ccc(F)cc2)nc2ccc(Cl)cn12 ?
KB-V1 MDR tox: inactive; HT1080NT lethal: -9%; DT40 TDP1 CPT: inconclusive; DT40 TDP1 no CPT: 21µM*; HT1080 IDH1KD tx: -11%; KB-3-1 tox: inactive

Results for O=C(c1ccccc1)C(CN1CCCCC1)c1ccccc1 (stereo unspecified) ?
KB-V1 MDR tox: 15µM*; HT1080NT lethal: 2.6µM*; DT40 TDP1 CPT: 1.8µM*; DT40 TDP1 no CPT: 2.1µM*; HT1080 IDH1KD tx: 10µM*; KB-3-1 tox: 5.8µM*

How did C[C@H]1C[C@H]2[C@@H]3CCC4=CC(=O)C=C[C@]4(C)[C@H]3C(=O)C[C@]2(C)[C@@]1(O)C(=O)CO do in these assays?
DT40 TDP1 CPT: -12%; DT40 TDP1 no CPT: -25%

How did Cc1nn(Cc2ccccc2)c(Cl)c1C(=O)OC(C)C#N (stereo unspecified) do in these assays?
KB-V1 MDR tox: inconclusive; HT1080NT lethal: inconclusive; DT40 TDP1 CPT: 7%; DT40 TDP1 no CPT: inconclusive; HT1080 IDH1KD tx: inconclusive; KB-3-1 tox: inactive

Results for CCC(NC(=O)Nc1cc(OC)ccc1OC)c1c(-n2cccc2)sc2c1CCN(CC)C2 (stereo unspecified) ?
DT40 TDP1 CPT: inconclusive; DT40 TDP1 no CPT: 23µM*

Results for C=CCn1c(NCc2ccc(OC)cc2O)nc2ccccc21 ?
KB-V1 MDR tox: inactive; HT1080NT lethal: 5%; DT40 TDP1 CPT: inconclusive; DT40 TDP1 no CPT: inconclusive; HT1080 IDH1KD tx: -8%; KB-3-1 tox: inactive

What do the screens show for `CC(C)(C)c1ccc(Oc2ccc(NC(=O)c3cccs3)cn2)cc1`?
KB-V1 MDR tox: inconclusive; HT1080NT lethal: 15µM*; DT40 TDP1 CPT: inconclusive; DT40 TDP1 no CPT: inconclusive; HT1080 IDH1KD tx: 12µM*; KB-3-1 tox: inconclusive

High-throughput results (PubChem)
